Bioassay records (PubChem)
3CLpro inhibitor: SARS-CoV 3CLpro protease inhibitors, primary screen, biochemical, quenched FRET; Replicase polyprotein 1ab (Severe acute respiratory syndrome coronavirus), P0C6X7; recombinant SARS-CoV 3CLpro, quenched FRET peptide cleavage; inhibition, % at 6 µM; 290,000 tested, 0.14% active; AID 1706, 2009; in the data active = inhibition above about 12%
BH1578 lux ind: inducers of Vibrio cholerae quorum light production without autoinducers, primary screen, BH1578 luxS cqsA deficient, single point | 350,000 tested, 0.16% active | activation, % at 18.7 µM | AID 588436, 2011 | V. cholerae BH1578 lux reporter, luminescence, 6 h; in the data active = activation mostly above about 9.7%, no sharp cut-off
BJeLR lethal: MLPCN primary cell-based screen for lethality selective to Ras in HRASV12 cells. BJeLR (HRASV12) viability, CellTiter-Glo ATP luminescence, 48 h. inhibition, % (no concentration beside the values). 300,000 tested, 0.17% active. AID 1554, 2009; in the data active = inhibition above about 50%
VHR inh abs: VHR1 phosphatase inhibitors, primary screen, biochemical, absorbance, uHTS; inhibition, % at 13.3 µM; Dual specificity protein phosphatase 3 (Homo sapiens), P51452; recombinant VHR phosphatase, pNPP absorbance; 290,000 tested, 0.52% active; in the data active = inhibition above about 50%
Target sequence (P51452 whole entry, looked up): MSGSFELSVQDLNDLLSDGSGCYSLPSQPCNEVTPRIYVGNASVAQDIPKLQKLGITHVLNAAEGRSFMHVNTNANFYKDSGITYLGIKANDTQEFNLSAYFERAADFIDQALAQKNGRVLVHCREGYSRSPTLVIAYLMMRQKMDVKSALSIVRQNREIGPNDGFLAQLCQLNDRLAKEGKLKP
MazEF act: activators of E. coli MazEF toxin-antitoxin RNase, primary screen, biochemical, fluorescence, uHTS. activation, % at 20 µM. 350,000 tested, 0.32% active. Endoribonuclease toxin MazF (Escherichia coli (strain K12)), P0AE70. FAM/BHQ RNA-DNA oligo cleavage fluorescence, 5 h; in the data active = activation above about 50%
Target sequence (P0AE70 whole entry, looked up): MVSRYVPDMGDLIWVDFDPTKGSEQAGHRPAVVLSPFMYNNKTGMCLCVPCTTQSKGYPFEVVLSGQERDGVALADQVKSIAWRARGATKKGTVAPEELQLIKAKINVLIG
PfHsp40 rescue: rescue of yeast from PfHsp40 toxicity, primary screen, S. cerevisiae, ATP luminescence. S. cerevisiae expressing PfHsp40, growth rescue. 340,000 tested, 0.68% active. growth rescue, % at 12.5 µM. AID 504582, 2011; in the data active = growth rescue above about 28%, passing the limit was not always enough;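 also: yeast W303a lacking pdr1 and pdr3 grown in galactose medium; growth measured after three days at 30 °C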
Large screens that a line does not name were inactive. Sampled rows, rich in hits. Any-hit rate of the full collection: about 1.7%.

COc1ccc(NC(=O)/C(=C\c2ccc(F)cc2)NC(=O)c2ccco2)cc1	VHR inh abs 56
Cc1nc(N2CCN(C)CC2)c2c(C)c(C(=O)Nc3ccc(F)cc3)sc2n1	VHR inh abs 54.6
CCCS(=O)(=O)NC(=O)C1(C)CCN(C(=O)c2cccc3ccccc23)C1 (configuration not stated)	none (no result: 3CLpro inhibitor, BJeLR lethal, VHR inh abs, MazEF act, PfHsp40 rescue)
O=C(CN1CCOCC1)Nc1ncc(Cc2ccccc2Cl)s1	none
CC(=O)NC1C(=O)N(CCN2CCOCC2)c2ccc(Cl)cc21 (configuration not stated)	3CLpro inhibitor 13
O=C(Nc1ccc2c(c1)OCO2)N1CCN(c2ccccc2)CC1	none
COc1ccc(Nc2oc(COc3ccc(OC)cc3)nc2C#N)cc1	none
Cc1ncoc1C(=O)NC1CC(C)(C)Cc2c1cnn2-c1ccc(F)cc1 (configuration not stated)	VHR inh abs 53
Cc1nonc1OCCn1c([N+](=O)[O-])cnc1C	none
O=C(C=Cc1ccccc1)CC(c1ccccc1)N1CCOCC1 (configuration not stated)	none (no result: 3CLpro inhibitor, BJeLR lethal, VHR inh abs)
Cc1ccc(NS(=O)(=O)c2ccc(N3CCN(c4ccc(O)cc4)CC3)c([N+](=O)[O-])c2)c(C)c1	PfHsp40 rescue 70
COc1cccc(Cn2c(=O)oc3ccccc32)c1	VHR inh abs 53
CC1CCC(C(=O)NC(C(=O)NCCN2CCC(C)CC2)C(C)C)CC1 (configuration not stated)	PfHsp40 rescue 46
COc1cccc(NC(=O)C2(C)CCN2C(=O)Cc2ccc(C(C)C)cc2)c1 (configuration not stated)	none (no result: 3CLpro inhibitor, BJeLR lethal, VHR inh abs, MazEF act, PfHsp40 rescue)
OCC1(CO)COC(c2ccccc2)=N1	none
COc1cc2c(cc1OC)C(C(=O)NC(C)c1ccccc1)CC(=O)N2 (configuration not stated)	none
Cc1ccc(C(=O)c2no[n+]([O-])c2C(=O)c2ccc(C)cc2)cc1	VHR inh abs 54.3
CCCCN1/C(=C/c2cccc[n+]2C)Sc2cc(NC(C)=O)ccc21	none
Cc1cc(C)cc(NC(=O)CSc2ccc(-c3ccccn3)nn2)c1	PfHsp40 rescue inconclusive
CCOc1ccccc1N1CC(C(=O)Nc2ccc(S(=O)(=O)N3CCCCC3)cc2)CC1=O (configuration not stated)	none (no result: 3CLpro inhibitor, VHR inh abs)
Cc1ccc(OCCn2cc(/C=C(\C#N)C(=O)NCC3CCCO3)c3ccccc32)cc1C (configuration not stated)	MazEF act 114
CC(C)c1nnc(NC(=O)c2cccs2)s1	none
CCOC(=O)CSC1=NC(=O)/C(=C\c2ccc(Cl)cc2)S1	PfHsp40 rescue 40
CC(C(=O)NCCCn1ccnc1)(c1ccccc1)c1ccccc1	none
CCCCN(C=O)c1c(CC)nc2ccc(C(=O)Nc3cc(-c4ccccc4)ccc3OC)cn12	none (no result: 3CLpro inhibitor, BJeLR lethal, VHR inh abs, MazEF act, PfHsp40 rescue)
COC(=O)c1nnn(CC(=O)NC(=O)Nc2cccc(Cl)c2C)c1C(=O)OC	VHR inh abs 51
OCc1cc(-c2ccccn2)no1	none (no result: 3CLpro inhibitor, VHR inh abs)
CCCCN1C(=O)/C(=C2/Sc3ccc(OC)cc3N2CC)SC1=S	MazEF act 71.1
O=C(N/N=C/c1ccccn1)c1cc(-c2ccc3ccccc3c2)n[nH]1	VHR inh abs 51
Cc1nc(NC(=O)c2ccccc2)sc1-c1cc(C(=O)O)nn1Cc1ccccc1	none (no result: 3CLpro inhibitor, BJeLR lethal, VHR inh abs, PfHsp40 rescue)
CCc1ccc2nc(SCC(=O)N3CC(=O)Nc4ccccc43)c(C#N)cc2c1	MazEF act 83.2
CC(=O)N[C@H]1[C@H]([C@H](O)[C@H](O)CO)O[C@](O)(C(=O)O)C[C@@H]1O	none (no result: 3CLpro inhibitor, BJeLR lethal, VHR inh abs)
CC(=O)c1sc2nc(CSc3nnnn3-c3ccccc3)[nH]c(=O)c2c1C	none
Cc1cn([C@H]2C[C@H](O)[C@@H](CNC(=O)c3ccccn3)O2)c(=O)[nH]c1=O	none (no result: 3CLpro inhibitor, BJeLR lethal, VHR inh abs, PfHsp40 rescue)
Cn1c(SCC(=O)NNC(=O)Cc2ccccc2)nnc1-c1ccccc1	BH1578 lux ind 31
COc1ccc(-n2c(=O)c3c4c(sc3n(CC(=O)NCC3CCCO3)c2=O)CN(C(C)=O)CC4)cc1OC (configuration not stated)	none (no result: 3CLpro inhibitor, BJeLR lethal, VHR inh abs, PfHsp40 rescue)
CC[n+]1c(/C=C/c2c[nH]c3ccccc23)ccc2cc(C)ccc21	none (no result: BH1578 lux ind, BJeLR lethal)
C/C(=N\OCC(=O)N/N=C/c1ccccc1O)c1cccs1	BH1578 lux ind 33
CCN(CC)S(=O)(=O)c1cccc(C(=O)Nc2ccc3c(c2)OCO3)c1	none
Cc1nc(C(F)(F)F)ccc1C(=O)N1CCC1(C)C(=O)NS(=O)(=O)c1c(C)noc1C (configuration not stated)	none (no result: 3CLpro inhibitor, BJeLR lethal, VHR inh abs, MazEF act, PfHsp40 rescue)
Oc1c(I)cc(Cl)c2cccnc12	PfHsp40 rescue 246
CCCNC(=O)Cn1c(=O)/c(=C\c2ccc(-c3ccc([N+](=O)[O-])cc3)o2)s/c1=C\C(=O)C(C)(C)C	MazEF act 86
COC(=O)c1c[nH]c2c1-c1cc(C(=O)OCc3ccccc3)n(S(=O)(=O)c3ccc(C)cc3)c1C(=O)C2=O	MazEF act 75 (no result: 3CLpro inhibitor, BJeLR lethal, VHR inh abs)
CN(Cc1ccccc1)S(=O)(=O)c1ccc(Cl)c(C(=O)NCc2cccnc2)c1	none (no result: 3CLpro inhibitor, VHR inh abs)
CCc1ccccc1Nc1nc(N)nc(COC(=O)C2CCN(C(=O)c3ccc(F)cc3)CC2)n1	none (no result: 3CLpro inhibitor, BJeLR lethal, VHR inh abs)
COc1ccc(CN2CC(=O)N3[C@H]4c5ccccc5OC[C@@H]4[C@H](c4ccccc4)[C@]3(C)C2=O)cc1	MazEF act 52 (no result: 3CLpro inhibitor, BJeLR lethal, VHR inh abs)
CC(=O)Oc1cc2c(c3ccccc13)CCC2=O	none (no result: 3CLpro inhibitor, BJeLR lethal, VHR inh abs)
Cc1ccc(NC(=O)CCS(=O)(=O)c2ccc3c(c2)NC(=O)C(C)S3)nc1 (configuration not stated)	none
COc1ccc(NC(=O)C2(C)Cc3c(-c4ccc(C(N)=O)cc4)ccnc3O2)cn1 (configuration not stated)	none (no result: 3CLpro inhibitor, BJeLR lethal, VHR inh abs, MazEF act, PfHsp40 rescue)
CC(=O)Oc1cc2cccc(OC(C)=O)c(=O)c2c(OC(C)=O)c1OC(C)=O	MazEF act 214, PfHsp40 rescue 158
Cc1ccc(SCC(=O)OCC(=O)NC(C)c2ccc(Br)cc2)cc1 (configuration not stated)	VHR inh abs 57
Cc1ccccc1NC(=O)CSc1ccc(-c2ccccn2)nn1	PfHsp40 rescue 380.9
O=C(O)c1cc(Cl)ccc1-c1ccc(/C=C/c2cc(C(F)(F)F)[nH]c(=O)n2)o1	none
O=c1cc(-c2ccc(O)c(O)c2)oc2c1ccc1ccccc12	MazEF act 119 (no result: 3CLpro inhibitor, BJeLR lethal, VHR inh abs)
